The values below come from publication PMC5540273 (PLoS ONE, 2017).

Test systems include CHEK1; CHEK2; CIT; CLK1; CLK2; CLK3; CLK4; CSF1R-autoinhibited; CSF1R; CSK; CSNK1A1L; CSNK1A1; CSNK1D; CSNK1E; CSNK1G1; CSNK1G2; CSNK1G3; CSNK2A1; CSNK2A2.
What all share (conditions): concentration: 1 μM, replicates: in singlicate; n = 1
The next experiment relates to T1, CTK.
T1 construct: gene MATK
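Further: KINOMEscan kinase panel screen.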

As for `N#Cc1ccc(-c2cc(-c3c[nH]nc3-c3ccccn3)ccn2)cc1` [GW693028], the “%Inh” value came to 0% with CHEK1; 0% in the experiment on CHEK2; 35% in the experiment on CIT; 22% with CLK1; 8% in the experiment on CLK2; 0% with CLK3. For the same compound, the “%Inh” value with CLK4 was 38%; in the experiment on CSF1R-autoinhibited, 0%; in the experiment on CSF1R, 20%; with CSK, 0%; in the experiment on CSNK1A1L, 12%; in the experiment with CSNK1A1, 19%. Moreover, the “%Inh” value in the experiment with CSNK1D was 62%; in the experiment with CSNK1E it was 32%; with CSNK1G1, 8%; in the experiment with CSNK1G2, 0%; with CSNK1G3 it was 8%; in the experiment with CSNK2A1, 0%. Further, the figures for the “%Inh” value in the experiment on CSNK2A2 and in the experiment on CTK were 5% and 0%, respectively.
As for `Cc1nnc(-c2ccc(C)c(-c3ccc(C(=O)Nc4ccc(NS(C)(=O)=O)cc4)cc3)c2)o1` [GW702865], the “%Inh” value is given as 0% in the experiment with CHEK1; 30% in the experiment on CHEK2; 7% with CIT; 2% in the experiment with CLK1; 0% in the experiment on CLK2; 2% in the experiment with CLK3. For the same compound, the “%Inh” value with CLK4 turned out to be 0%; in the experiment with CSF1R-autoinhibited it was 37%; with CSF1R, 1%; with CSK, 0%; in the experiment with CSNK1A1L, 0%; with CSNK1A1, 0%. Also, the “%Inh” value in the experiment on CSNK1D is reported as 14%; in the experiment on CSNK1E, 0%; with CSNK1G1, 0%; in the experiment on CSNK1G2, 15%; with CSNK1G3, 17%; in the experiment on CSNK2A1, 0%. The “%Inh” value with CSNK2A2 worked out at 15%; in the experiment on CTK, 0%.
In the case of `COc1ccc(Nc2ncc(C#N)c(Nc3ccccc3C(N)=O)n2)cc1N1CCN(C)CC1.Cl` [GSK1558669], the “%Inh” value in the experiment with CHEK1 stood at 100%; with CHEK2, 78%; in the experiment on CIT, 69%; in the experiment with CLK1 it was 99.8%; in the experiment on CLK2 it was 99.3%; in the experiment with CLK3 it was 85%. The “%Inh” value was found to be 99.7% in the experiment with CLK4; 67% with CSF1R-autoinhibited; 99.9% in the experiment with CSF1R; 85% in the experiment on CSK; 97.3% in the experiment with CSNK1A1L; 82% in the experiment on CSNK1A1. In addition, the “%Inh” value is listed as 66% in the experiment with CSNK1D; 78% in the experiment on CSNK1E; 50% with CSNK1G1; 0% in the experiment with CSNK1G2; 27% in the experiment with CSNK1G3; 99.7% in the experiment with CSNK2A1. The “%Inh” value with CSNK2A2 is recorded as 99.9%; in the experiment with CTK it was 56%.
As to `N#Cc1c(N2CCOCC2)sc(-c2ccn[nH]2)c1-c1ccc(Cl)cc1`, the “%Inh” value with CHEK1 was found to be 15%; in the experiment with CHEK2 it was 15%; in the experiment on CIT it was 24%; in the experiment with CLK1 it was 6%; in the experiment on CLK2, 0%; with CLK3, 16%. The “%Inh” value amounted to 0% with CLK4; 8% in the experiment with CSF1R-autoinhibited; 34% in the experiment with CSF1R; 17% with CSK; 0% in the experiment with CSNK1A1L; 17% with CSNK1A1. Besides, the “%Inh” value in the experiment on CSNK1D was 0%; with CSNK1E, 15%; in the experiment with CSNK1G1, 0%; in the experiment with CSNK1G2, 0%; with CSNK1G3, 10%; with CSNK2A1, 34%. The “%Inh” value in the experiment on CSNK2A2 came to 14%; in the experiment on CTK, 3%.
With `Nc1nccc(-c2c(-c3ccc(F)cc3)ncn2C2CCN(CC(F)(F)F)CC2)n1` [SB-236560], the “%Inh” value in the experiment on CHEK1 is reported as 0%; in the experiment on CHEK2, 38%; with CIT, 66%; in the experiment with CLK1, 0%; with CLK2, 6%; with CLK3, 17%. Besides, the “%Inh” value in the experiment with CLK4 was 0%; in the experiment with CSF1R-autoinhibited, 68%; in the experiment on CSF1R it was 0%; in the experiment on CSK, 0%; in the experiment with CSNK1A1L, 2%; with CSNK1A1, 92.7%. Further, the “%Inh” value is listed as 86% in the experiment on CSNK1D; 96.6% with CSNK1E; 0% in the experiment on CSNK1G1; 1% in the experiment on CSNK1G2; 0% in the experiment on CSNK1G3; 0% in the experiment with CSNK2A1. Moreover, the entries for the “%Inh” value in the experiment with CSNK2A2 and in the experiment on CTK were 0% and 7%, respectively.
In the case of `COc1cc2c(cc1OC[C@@H](O)CO)ncc1c3ccc(C#N)cc3[nH]c21`, the “%Inh” value turned out to be 7% with CHEK1; 48% in the experiment on CHEK2; 94.8% in the experiment with CIT; 89% with CLK1; 88% in the experiment with CLK2; 2% with CLK3. Also, the “%Inh” value was 89% in the experiment on CLK4; 96.6% with CSF1R-autoinhibited; 44% in the experiment on CSF1R; 1% in the experiment on CSK; 0% with CSNK1A1L; 9% in the experiment with CSNK1A1. For the same compound, the “%Inh” value in the experiment on CSNK1D was 0%; in the experiment on CSNK1E, 0%; in the experiment on CSNK1G1, 0%; in the experiment with CSNK1G2, 0%; in the experiment on CSNK1G3, 0%; in the experiment on CSNK2A1, 81%. For the same compound, the “%Inh” value with CSNK2A2 was 93.9%; in the experiment on CTK, 18%.
In the case of `COC(=O)Nc1nc2cc(Oc3ccc(NC(=O)Nc4cc(F)ccc4F)cc3)ccc2[nH]1.Cl` [GW701424], the “%Inh” value stood at 0% in the experiment with CHEK1; 21% in the experiment with CHEK2; 99% in the experiment with CIT; 29% in the experiment with CLK1; 0% in the experiment on CLK2; 14% with CLK3. Besides, the “%Inh” value in the experiment with CLK4 was 40%; in the experiment on CSF1R-autoinhibited, 50%; in the experiment with CSF1R, 99.7%; in the experiment with CSK, 0%; with CSNK1A1L it was 13%; in the experiment with CSNK1A1, 0%. Besides, the “%Inh” value is 9% with CSNK1D; 26% in the experiment on CSNK1E; 0% in the experiment on CSNK1G1; 0% in the experiment with CSNK1G2; 21% in the experiment on CSNK1G3; 0% in the experiment with CSNK2A1. Also, the results for the “%Inh” value in the experiment on CSNK2A2 and with CTK were 6% and 0%, respectively.
On to `c1ccc(-c2cc(-c3c[nH]nc3-c3ccccn3)ccn2)cc1` [GW576604], for which the “%Inh” value in the experiment with CHEK1 is on record as 0%; in the experiment with CHEK2, 6%; in the experiment on CIT it was 27%; in the experiment with CLK1 it was 5%; with CLK2, 12%; in the experiment on CLK3 it was 0%. Further, the “%Inh” value with CLK4 came to 11%; with CSF1R-autoinhibited, 26%; with CSF1R, 0%; in the experiment on CSK it was 0%; with CSNK1A1L, 0%; in the experiment on CSNK1A1 it was 0%. Moreover, the “%Inh” value in the experiment with CSNK1D worked out at 38%; with CSNK1E, 15%; in the experiment on CSNK1G1 it was 0%; in the experiment with CSNK1G2, 1%; in the experiment on CSNK1G3 it was 3%; with CSNK2A1, 0%. The results for the “%Inh” value in the experiment on CSNK2A2 and with CTK were 15% and 0%, respectively.
